In PubChem BioAssay (NCI):
The panel holds about 79,000 compounds, 15% with a hit somewhere; the sample as a whole holds those more often. Rule as the data show it: active = growth inhibition above about 70%; inactive = the rest.

Columns and labels:
[1] = NCI Yeast Anticancer Drug Screen. Data for the rad52 strain (AID 147);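 also: 0% = growth of vehicle-treated control cultures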; settings: S. cerevisiae rad52 mutant growth inhibition, hits give high values
How it was run: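 Compounds are applied to a genetically defined yeast strain lacking normal DNA damage repair, and inhibition of growth is expressed relative to cultures given vehicle only.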

[2] = NCI Yeast Anticancer Drug Screen. Data for the wt1 strain (AID 149);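 also: 0% = growth of vehicle-treated wt1 cultures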; settings: S. cerevisiae wt1 strain (SPY 50644) growth inhibition, hits give high values
How it was run: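 Yeast wt1 strain exposed to compounds; growth inhibition measured relative to vehicle-treated controls.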

[3] = NCI Yeast Anticancer Drug Screen. Data for the rad50EPP+ strain (AID 151);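 also: 0% = growth of vehicle-treated control cultures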; settings: S. cerevisiae rad50 mutant strain, hits give high values
How it was run: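 Compounds were applied to the rad50EPP+ yeast strain, which bears a defined DNA repair alteration, and growth inhibition was determined relative to vehicle-treated cultures.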

[4] = NCI Yeast Anticancer Drug Screen. Data for the mgt1 strain (AID 153); settings: S. cerevisiae mgt1 mutant growth inhibition, hits give high values
How it was run: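 Strain: mgt1 yeast, one of a set carrying defined DNA damage repair or cell cycle control alterations. Compound-treated growth compared with vehicle.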

[5] = NCI Yeast Anticancer Drug Screen. Data for the rad50 strain (AID 155);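 also: 0% = growth of vehicle-only cultures of the same strain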; settings: S. cerevisiae rad50 strain growth inhibition, hits give high values
How it was run: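 Yeast carrying a defined DNA repair defect were exposed to test compounds, and growth was compared with vehicle-treated controls to give percent inhibition.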

[6] = NCI Yeast Anticancer Drug Screen. Data for the mec2-1 strain (AID 157); settings: S. cerevisiae mec2-1 strain, hits give high values
How it was run: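 Strain: mec2-1 (DNA repair/cell cycle alteration). Compound exposure, then growth measured; inhibition expressed relative to vehicle.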

[7] = NCI Yeast Anticancer Drug Screen. Data for the rad14 strain (AID 159);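 also: 0% = growth of vehicle-treated control cultures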; settings: S. cerevisiae rad14 strain growth inhibition, hits give high values
How it was run: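 Yeast cells carrying a defined DNA-repair defect were exposed to compounds, and growth inhibition was calculated relative to vehicle-treated control cultures.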

[8] = NCI Yeast Anticancer Drug Screen. Data for the sgs1 mgt1 strain (AID 161);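 also: 0% = growth of cultures given vehicle only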; settings: S. cerevisiae sgs1 mgt1 strain, hits give high values
How it was run: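 Test agents were incubated with a DNA-repair-mutant yeast strain. Growth was then read and compared against vehicle-treated controls.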

[9] = NCI Yeast Anticancer Drug Screen. Data for the CLN2oe strain (AID 163);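 also: 0% = growth of vehicle-only control cultures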; settings: S. cerevisiae CLN2oe strain, hits give high values
How it was run: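 Growth of a genetically modified yeast strain is measured after compound exposure and compared with cultures given vehicle alone.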

[10] = NCI Yeast Anticancer Drug Screen. Data for the cln2 rad14 strain (AID 165);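 also: 0% = growth equal to vehicle treated cultures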; settings: S. cerevisiae cln2 rad14 strain, hits give high values
How it was run: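 Compounds are applied to the cln2 rad14 yeast strain, and growth is then compared with that of vehicle-treated cultures to give inhibition.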

[11] = NCI Yeast Anticancer Drug Screen. Data for the bub3 strain (AID 167); settings: S. cerevisiae bub3 mutant strain, hits give high values
How it was run: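 Compounds were applied to a genetically altered yeast strain carrying a cell-cycle control defect. Growth inhibition was scored against vehicle-treated controls.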

[12] = NCI Yeast Anticancer Drug Screen. Data for the wt2 strain (AID 169);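 also: 0% = growth of vehicle-treated yeast cultures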; settings: S. cerevisiae wt2 strain growth inhibition, hits give high values
How it was run: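 This strain belongs to a panel of yeast strains with defined genetic alterations in DNA damage repair or cell cycle control. Compounds are applied, and growth inhibition is measured against vehicle-treated cultures.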

[13] = NCI Yeast Anticancer Drug Screen. Data for the mlh1 strain (AID 171);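 also: 0% = growth of vehicle-treated control cultures of the same strain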; settings: S. cerevisiae mlh1 strain growth inhibition, hits give high values
How it was run: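 Growth of the mutant yeast strain after compound exposure, expressed as inhibition relative to vehicle-only controls.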

[14] = NCI Yeast Anticancer Drug Screen. Data for the sgs1 strain (AID 173);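 also: 0% = growth of vehicle-only control cultures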; settings: S. cerevisiae sgs1 mutant, hits give high values
How it was run: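 Growth of a yeast strain bearing a defined genetic alteration is measured after compound treatment. Inhibition is expressed relative to vehicle-only controls.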

[15] = NCI Yeast Anticancer Drug Screen. Data for the mlh1 rad18 strain (AID 175); settings: S. cerevisiae mlh1 rad18 strain growth inhibition, hits give high values
How it was run: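 Read-out is yeast growth inhibition, calculated against vehicle-only controls. The compound was applied to a strain engineered with DNA damage repair alterations.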

[16] = NCI Yeast Anticancer Drug Screen. Data for the rad18 strain (AID 177); settings: S. cerevisiae rad18 mutant growth inhibition, hits give high values
How it was run: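 Growth of the mutant yeast strain after compound exposure, normalised to vehicle-only cultures.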

[17] = at 5.0 µM (retest, dose inferred, filed as 0.5)
[18] = at 50.0 µM (retest, dose inferred, filed as 5.0)

Measured: growth inhibition

COc1ccc2sc3cccc(NCCN(C)C)c3c(=O)c2c1
inactive: [1]; at 1.2 µM -3% | [1]; at 3.7 µM -3% | [1]; at 11.0 µM -1% | [1]; at 33.0 µM 2% | [1]; at 100.0 µM 27% | [2]; at 1.2 µM 1% | [2]; at 3.7 µM 6% | [2]; at 11.0 µM 3% | [2]; at 33.0 µM 2% | [2]; at 100.0 µM 10% | [3]; at 1.2 µM 6% | [3]; at 3.7 µM 8% | [3]; at 11.0 µM 17% | [3]; at 33.0 µM 25% | [3]; at 100.0 µM 61% | [4]; at 1.2 µM -1% | [4]; at 3.7 µM -3% | [4]; at 11.0 µM -4% | [4]; at 33.0 µM -3% | [4]; at 100.0 µM 15% | [5]; at 1.2 µM 0% | [5]; at 3.7 µM 1% | [5]; [17] -14% | [5]; at 11.0 µM 2% | [5]; at 33.0 µM 7% | [5]; [18] -10% | [5]; at 50.0 µM 25.2% | [5]; at 100.0 µM 31% | [6]; at 1.2 µM 3% | [6]; at 3.7 µM 4% | [6]; [17] -3% | [6]; at 11.0 µM 6% | [6]; at 33.0 µM 9% | [6]; [18] 3% | [6]; at 50.0 µM -4.1% | [6]; at 100.0 µM 12% | [7]; at 1.2 µM -1% | [7]; at 3.7 µM -1% | [7]; at 11.0 µM -1% | [7]; at 33.0 µM 9% | [7]; at 100.0 µM 33% | [8]; [17] -9% | [8]; [18] 38% | [8]; at 50.0 µM 54.6% | [9]; at 1.2 µM -3% | [9]; at 3.7 µM -10% | [9]; at 11.0 µM -4% | [9]; at 33.0 µM -4% | [9]; at 100.0 µM 17% | [10]; [17] 3% | [10]; [18] 6% | [10]; at 50.0 µM 31.6% | [11]; at 1.2 µM -4% | [11]; at 3.7 µM -3% | [11]; [17] 9% | [11]; at 11.0 µM -3% | [11]; at 33.0 µM -1% | [11]; [18] 5% | [11]; at 50.0 µM -4.65% | [11]; at 100.0 µM 1% | [12]; at 1.2 µM 0% | [12]; at 3.7 µM -2% | [12]; at 11.0 µM 0% | [12]; at 33.0 µM -1% | [12]; at 100.0 µM 8% | [13]; at 1.2 µM -1% | [13]; at 3.7 µM 2% | [13]; at 11.0 µM 3% | [13]; at 33.0 µM 4% | [13]; at 100.0 µM 18% | [14]; at 1.2 µM 2% | [14]; at 3.7 µM 1% | [14]; at 11.0 µM 3% | [14]; at 33.0 µM 2% | [14]; at 100.0 µM 16% | [15]; [17] -1% | [15]; [18] -9% | [15]; at 50.0 µM 67.3% | [16]; at 1.2 µM 0% | [16]; at 3.7 µM 0% | [16]; at 11.0 µM 2% | [16]; at 33.0 µM 9% | [16]; at 100.0 µM 27%

COc1ccc2nc3c([N+](=O)[O-])ccc(NCCN(C)C)c3c(NCCN(C)C)c2c1
inactive: [1]; at 1.2 µM 15% | [1]; at 3.7 µM 10% | [1]; at 11.0 µM 26% | [1]; at 33.0 µM 28% | [1]; at 100.0 µM 23% | [2]; at 1.2 µM -3% | [2]; at 3.7 µM -3% | [2]; at 11.0 µM -3% | [2]; at 33.0 µM -2% | [2]; at 100.0 µM 0% | [3]; at 1.2 µM 0% | [3]; at 3.7 µM 3% | [3]; at 11.0 µM 1% | [3]; at 33.0 µM 5% | [3]; at 100.0 µM 14% | [4]; at 1.2 µM 0% | [4]; at 3.7 µM 2% | [4]; at 11.0 µM 1% | [4]; at 33.0 µM 1% | [4]; at 100.0 µM 2% | [5]; at 1.2 µM -1% | [5]; at 3.7 µM 0% | [5]; [17] 16% | [5]; at 11.0 µM 0% | [5]; at 33.0 µM 2% | [5]; [18] 33% | [5]; at 50.0 µM 26.9% | [5]; at 100.0 µM 12% | [6]; at 1.2 µM -1% | [6]; at 3.7 µM -4% | [6]; [17] 15% | [6]; at 11.0 µM -5% | [6]; at 33.0 µM 0% | [6]; [18] 17% | [6]; at 50.0 µM 35% | [6]; at 100.0 µM 3% | [7]; at 1.2 µM -2% | [7]; at 3.7 µM -3% | [7]; at 11.0 µM -3% | [7]; at 33.0 µM -4% | [7]; at 100.0 µM 1% | [8]; [17] -2% | [8]; [18] 14% | [8]; at 50.0 µM 3.95% | [9]; at 1.2 µM -5% | [9]; at 3.7 µM -1% | [9]; at 11.0 µM 1% | [9]; at 33.0 µM -5% | [9]; at 100.0 µM -5% | [10]; [17] 29% | [10]; [18] 61% | [10]; at 50.0 µM 62.4% | [11]; at 1.2 µM -3% | [11]; at 3.7 µM -7% | [11]; [17] 14% | [11]; at 11.0 µM 1% | [11]; at 33.0 µM -3% | [11]; [18] -1% | [11]; at 50.0 µM 20.4% | [11]; at 100.0 µM -3% | [12]; at 1.2 µM -3% | [12]; at 3.7 µM 0% | [12]; at 11.0 µM -1% | [12]; at 33.0 µM -1% | [12]; at 100.0 µM -2% | [13]; at 1.2 µM -1% | [13]; at 3.7 µM -2% | [13]; at 11.0 µM -1% | [13]; at 33.0 µM -1% | [13]; at 100.0 µM 1% | [14]; at 1.2 µM 3% | [14]; at 3.7 µM 6% | [14]; at 11.0 µM 2% | [14]; at 33.0 µM 2% | [14]; at 100.0 µM 2% | [15]; [17] -7% | [15]; [18] 24% | [15]; at 50.0 µM -21.4% | [16]; at 1.2 µM 6% | [16]; at 3.7 µM 6% | [16]; at 11.0 µM 7% | [16]; at 33.0 µM 1% | [16]; at 100.0 µM -6%
